Among the data in PubChem BioAssay (NCATS) are activity, negative = inhibition and Potency values, retold here.

Records with an inconclusive call do not appear. Unmarked numbers belong to inactive results. Calls of active or inactive are those of the source. Calls come from the whole dose curve; as a rule, active = well fitted inhibition curve with a large enough effect; inconclusive = small, poorly fitted or top-dose-only effect; inactive = flat fitted curve, though single readings scatter.

The nature of assay [1]: qHTS profiling for inhibitors of Plasmodium falciparum proliferation (AID 504749).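 For activity, negative = inhibition: 0% = DMSO vehicle and full inhibition = artemisinin control.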 For all read-outs here: nearly all actives have a fitted effect of over 60% in size. The conditions noted are these: P. falciparum in erythrocytes, SYBR Green DNA, 72 h; for activity, negative = inhibition: at 28.7 µM (top of the series). Summed up:
(§1)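 Each compound contacts P. falciparum-infected red blood cells for 72 h at 37 C; lysis buffer (Tris, EDTA, saponin, Triton X, SYBR Green I) is added and fluorescence measured next morning; values normalized to controls.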
On the technique in general: Quantitative high-throughput screening tests each substance at several concentrations.

Assay [2] concerns 3D7. Described as above. Conditions: P. falciparum in erythrocytes, SYBR Green DNA, 72 h; series mostly up to 28.7 µM. In a few lines: as §1
In assay [3] the test system is 7G8. The assay is described as above. The conditions noted are these: P. falciparum in erythrocytes, SYBR Green DNA, 72 h; series mostly up to 28.7 µM. Summed up:
as §1

The subject of assay [4] is AA1029. The description is as above. Conditions: P. falciparum in erythrocytes, SYBR Green DNA, 72 h; series mostly up to 28.7 µM. Summed up: as §1
Assay [5] concerns AS120. The assay is described as above. The conditions noted are these: P. falciparum in erythrocytes, SYBR Green DNA, 72 h; series mostly up to 28.7 µM. In a few lines:
as §1

The subject of assay [6] is ATS189. The assay is described as above. The conditions noted are these: P. falciparum in erythrocytes, SYBR Green DNA, 72 h; series mostly up to 28.7 µM. In a few lines:
as §1
Potency is the fitted concentration of half-maximal effect.

Turning to `CCN(CC)C(=S)S`, the activity, negative = inhibition in assay [1] (parasite line A) was -22.3%; in assay [1] (parasite line B), -18.1%. The Potency entry in assay [2], in assay [3], in assay [4], in assay [5] and in assay [6] was “inactive” each time.
On to `CC(C)CCCC(C)NC(C)C` (stereo not given), for which the activity, negative = inhibition was -16.1% in assay [1] (parasite line A) and -1.21% in assay [1] (parasite line B). Besides, the Potency entry in assay [2], in assay [3], in assay [4], in assay [5] and in assay [6] was “inactive” each time.
As for `CC1=C(/C=C/C(C)=C/C=C/C(C)=C/C(=O)Oc2c(C)c(C)c3c(c2C)CC[C@@](C)(CCC[C@H](C)CCC[C@H](C)CCCC(C)C)O3)C(C)(C)CCC1`, the activity, negative = inhibition in assay [1] (parasite line A) was 5.64%; in assay [1] (parasite line B) it was 7.26%. Further, the Potency entry in assay [2], in assay [3], in assay [4], in assay [5] and in assay [6] was “inactive” each time.
Take `CC(C)=CCC/C(C)=C/CC/C(C)=C/CC/C=C(\C)CC/C=C(\C)CCC=C(C)C`: the activity, negative = inhibition in assay [1] (parasite line A) is 0.919%; in assay [1] (parasite line B) it was 12.5%. Also, the Potency entry in assay [2], in assay [3], in assay [4], in assay [5] and in assay [6] was “inactive” each time.
For the compound `CCN(CC)CCOc1ccccc1OC`, the activity, negative = inhibition in assay [1] (parasite line A) is -4.79%; in assay [1] (parasite line B), -3.67%. Further, the Potency entry in assay [2], in assay [3], in assay [4], in assay [5] and in assay [6] was “inactive” in each case.
As for `Cc1cc(C)c(NC(=O)C[C@H](CC(=O)O)c2cccc3ccccc23)c(C(=O)N2CCC3(CCCC3)CC2)c1`, the values for the activity, negative = inhibition in assay [1] (parasite line A) and in assay [1] (parasite line B) were 4.74% and -1.81%, respectively. For the same compound, the Potency result in assay [2], in assay [4], in assay [5] and in assay [6] was “inactive” in each case.
As to `CSCCC(N)C(=O)O` (stereo not given), the activity, negative = inhibition in assay [1] (parasite line A) is 6.14%; in assay [1] (parasite line B), 15.2%. Besides, the Potency result in assay [2], in assay [3], in assay [4], in assay [5] and in assay [6] was “inactive” in each case.
`Cc1c(Cl)cccc1Nc1ncccc1C(=O)O`: the activity, negative = inhibition was 15.4% in assay [1] (parasite line A) and 7.39% in assay [1] (parasite line B). For the same compound, the Potency entry in assay [2], in assay [3], in assay [4], in assay [5] and in assay [6] was “inactive” in each case.
As to `CC1(C)S[C@@H]2[C@H](NC(=O)C3(N)CCCCC3)C(=O)N2[C@H]1C(=O)O`, the activity, negative = inhibition in assay [1] (parasite line A) is 1.02%; in assay [1] (parasite line B), 10.4%. Further, the Potency entry in assay [2], in assay [3], in assay [4], in assay [5] and in assay [6] was “inactive” each time.
In the case of `O=P(O)(O)OC[C@H](O)CO`, the activity, negative = inhibition is -1.1% in assay [1] (parasite line A) and 9.77% in assay [1] (parasite line B). In addition, the Potency result in assay [2], in assay [3], in assay [4], in assay [5] and in assay [6] was “inactive” in each case.
Regarding `C=CC(C)(O)CC/C=C(\C)CCC=C(C)C` (stereo not given), the activity, negative = inhibition in assay [1] (parasite line A) was 2.76%; in assay [1] (parasite line B), -4.38%. Besides, the Potency result in assay [2], in assay [3], in assay [4], in assay [5] and in assay [6] was “inactive” each time.
Regarding `Nc1ncnc2c1ncn2[C@H]1CC[C@@H](CO)O1`, the activity, negative = inhibition in assay [1] (parasite line A) is 5.25%; in assay [1] (parasite line B), 9.47%. Also, the Potency entry in assay [2], in assay [3], in assay [4], in assay [5] and in assay [6] was “inactive” each time.
As to `CSc1nc2cc(Oc3cccc(Cl)c3Cl)c(Cl)cc2[nH]1`, the Potency is 3.98 µM (active) in assay [1] (parasite line A); 11.2 µM (active) in assay [1] (parasite line B); 8.91 µM (active) in assay [3]; 11.2 µM (active) in assay [4]; 11.2 µM (active) in assay [5]; 6.31 µM (active) in assay [6].
For `CCOc1cc(-c2nccc3cc(OC)c(OC)cc23)cc(OCC)c1OCC`, the Potency is 8.91 µM (active) in assay [1] (parasite line A), 11.2 µM (active) in assay [1] (parasite line B) and 11.2 µM (active) in assay [3].
Regarding `O=C1CCC(c2ccccc2)(C2CCN(Cc3ccccc3)CC2)C(=O)N1` (stereo not given), the results for the activity, negative = inhibition in assay [1] (parasite line A) and in assay [1] (parasite line B) were 7.2% and 9.21%, respectively. Further, the Potency result in assay [2], in assay [4], in assay [5] and in assay [6] was “inactive” throughout.
Regarding `CC(C)C1=CC2=CC[C@@H]3[C@](C)(CCC[C@@]3(C)C(=O)O)[C@H]2CC1`, the activity, negative = inhibition in assay [1] (parasite line A) is -4.25%; in assay [1] (parasite line B) it was -11.9%. For the same compound, the Potency result in assay [2], in assay [4], in assay [5] and in assay [6] was “inactive” in each case.
For `CC(C)OC(=O)Nc1ccc2nc(-c3cscn3)[nH]c2c1`, the activity, negative = inhibition in assay [1] (parasite line A) is 1.15%; in assay [1] (parasite line B), -9.28%. For the same compound, the Potency result in assay [2], in assay [4], in assay [5] and in assay [6] was “inactive” in each case.
